Bioassay records as filed in PubChem BioAssay.
C8 TRAIL sens = sensitizes caspase-8 expressing cells to TRAIL | NB7+C8 cells + TRAIL, ATPlite viability luminescence | inhibition (viability loss, TRAIL sensitization), % at 10 µM | 360,000 tested, 1% active;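 active means compounds causing at least 50% loss of cell viability in the single-dose screen, relative to plate controls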
PPC-1+TRAIL kill = PPC-1 cancer cell killing with TRAIL present | 220,000 tested, 0.41% active | AID 1443 | PPC-1 cells + TRAIL, ATPLite viability luminescence | cell killing (% activity), % at 4 µM or 5 µM;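 active means cell killing above 50% in the first pass at 4 µM, then a duplicate retest at 5 µM averaging 50% or more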;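 further: plate controls were cells with TRAIL plus DMSO for no effect and medium-only wells lacking cells for full effect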
Peg3 prom inh = reduces Peg3 promoter-driven luciferase expression in HeLa; AID 588405; HeLa PEG-Prom luciferase reporter, luminescence, overnight; inhibition, % at 20 µM; 360,000 tested, 1.7% active;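 active means inhibition of at least 50% at 20 µM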
CF NFkB inh = blocks PAF-induced NF-kB reporter in cystic fibrosis cells; 360,000 tested, 0.86% active; KKLEB NF-kB-GFP reporter, GFP fluorescence overnight; inhibition, % at 5 µM; AID 588850;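 active means at least 50% inhibition at 5 µM, scaled per plate between neutral and stimulator controls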;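 further: PAF is a Pseudomonas aeruginosa culture filtrate used as stimulus; plate controls were PAF-stimulated DMSO wells for no effect and unstimulated DMSO wells for full effect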
KKLEB cytotox = counter-screen for CF NF-kB inhibitors: cytotoxicity; activity change (cytotoxicity), % at 5 µM; KKLEB CF airway cells viability, ATPlite luminescence, overnight; active compounds read low; cells stimulated with P. aeruginosa culture filtrate; 360,000 tested, 0.36% active;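 active means corrected activity change at or below -50% at 5 µM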
HIF-2a block = blocks HIF-2a reporter activity | 786-0 RCC cells HIF-2a reporter, luciferase luminescence, overnight | AID 624352 | 360,000 tested, 0.72% active | inhibition, % at 18.8 µM;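 active means inhibition of the luminescence signal of 40% or more relative to plate controls, in a single-dose primary screen at 18.75 µM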
PPC-1 tox = kills PPC-1 cells; shares compounds with PPC-1+TRAIL kill; PPC-1 viability, ATPlite luminescence, overnight; cytotoxicity, % at 5 µM; 1,200 tested, 50% active; AID 1447;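 active means reconfirmed compounds whose average cytotoxicity reaches 50% or more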;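 further: 0% = DMSO-treated cells and 100% = wells holding medium but no cells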
* marks the source's active call; other numbers are inactive results; . = not tested or not shown. Hits are enriched below; roughly 3.1% of the tested compounds scored in any of these assays.

SMILES	C8 TRAIL sens	PPC-1+TRAIL kill	Peg3 prom inh	CF NFkB inh	KKLEB cytotox	HIF-2a block	PPC-1 tox
CCc1ccc(Nc2nnc(SCC(=O)NC(=O)c3cccn3C)s2)cc1	45.2	45.5	-6.5	-11.2	-0.7	-22.6	40.7
Cc1nnc(SC(C)C(=O)Nc2ccc(N3CCOCC3)cc2)n1Cc1ccccc1 (configuration not stated)	-10.5	.	-3.3	12.7	1.3	4.7	.
O=[N+]([O-])c1ccc(N/N=C/c2sc(N3CCOCC3)nc2-c2ccccc2)c(S(=O)(=O)Nc2ccc(Cl)cc2)c1	9.7	34.5	54.0*	33.6	-49.7	1.3	39.7
O=C(Cc1n[nH]c(=O)[nH]c1=O)N/N=C/c1c(O)ccc2ccccc12	8.1	19.0	17.6	-5.2	2.9	17.8	.
Cc1ccc(OCCn2c(NC(=O)c3ccco3)nc3ccccc32)cc1	25.1	2.1	7.6	-9.7	1.4	-4.7	.
CCc1ccc(Nc2nnc(SCC(=O)N(C)C3CCS(=O)(=O)C3)s2)cc1 (configuration not stated)	70.5*	70.3*	-166.0	-4.9	-23.2	-184.8	67.6*
O=Nc1c2cc(-c3ccccc3)[nH]nc-2c2ccccc12	72.0*	73.5*	10.4	-77.0	-10.9	-50.0	74.9*
Oc1ccc(N=Nc2ccc3c(c2)OCO3)c2ccccc12	.	33.8	.	.	.	.	32.0
FC(F)(F)c1ccc(Cl)c(Nc2nnc(-c3ccncc3)s2)c1	15.6	.	-0.5	-14.2	14.8	-31.1	.
O=C(/C=C\Nc1cccc(F)c1)c1ccc2c(c1)OCO2	72.0*	73.8*	-35.6	-5.5	-34.3	-22.5	70.9*
Fc1ccc(-c2cnn3c(-c4cccs4)ccnc23)cc1	67.7*	59.4*	-70.2	-16.9	-33.7	-84.7	52.8*
O=C(CCCN1C(=O)CCC1=O)Nc1ccc2c(c1)OCO2	-1.6	8.0	-22.2	-17.0	10.5	-24.6	9.1
Cc1cc(N)ncc1[N+](=O)[O-]	-7.3	.	-0.1	-5.7	8.4	20.6	.
Nc1ncnc2c1ncn2[C@@H]1O[C@H](CNS(=O)(=O)c2cc(S(=O)(=O)c3ccccc3)cs2)[C@@H](O)[C@H]1O	-15.6	.	-5.8	7.2	-9.9	6.0	.
C=CCn1c(C)nc2ccccc2c1=O	1.3	5.7	-2.4	19.7	-12.8	22.2	.
CCOC(=O)c1cnc2c(N=Nc3ccccc3)c(N)nn2c1N	68.6*	58.2*	-204.3	-10.0	-25.5	-154.5	59.0*
CCN(CC)S(=O)(=O)c1cccc(C(=O)Nc2ccccc2C(=O)N2CCOCC2)c1	-8.7	5.2	17.9	3.8	3.7	16.7	-4.2
O=C(/C=C/[C@H]1O[C@@H](n2ccc(=O)[nH]c2=O)[C@H](O)[C@@H]1O)NCCN1CCCC1	-9.3	.	3.6	-6.0	5.6	7.7	.
CCN(CC)c1ccc2cc(-c3nc4ccccc4[nH]3)c(=O)oc2c1	94.9*	95.5*	70.5*	-162.9	-89.5*	-148.0	95.4*
O=C1c2cccc3c([N+](=O)[O-])ccc(c23)C(=O)N1CCc1ccccn1	43.6	24.2	91.5*	-11.1	13.3	-44.2	12.1
COc1ccc(C(=O)Nc2ccccc2C(=O)Nc2ccccc2)cc1	31.8	.	-165.8	-21.7	-26.2	-261.5	.
CN(c1cccc(NC(=O)c2ccc(C(C)(C)C)cc2)c1)S(C)(=O)=O	73.4*	40.9	-175.1	-0.3	-14.7	-215.5	53.2*
O=c1c(O)c(-c2cccs2)oc2ccc(Cl)cc12	10.6	2.1	-22.4	-20.3	22.7	-69.1	6.0
CC1=C(C(=O)N(C(C)C)C(C)C)CC(CC(=O)NCc2cccs2)C(=O)N1CCC1=CCCCC1 (configuration not stated)	-4.8	.	16.4	1.8	2.8	-3.7	.
O=C(Nc1ncccn1)c1cc(-c2ccc(F)cc2)nc2ccccc12	6.1	8.2	-3.9	-15.6	-1.7	-7.5	.
O=C(CN1CCC(NC(=O)c2ccccc2F)CC1)Nc1ccc2c(c1)OCCO2	-5.0	9.4	3.1	-4.3	0.4	10.6	-8.9
O=S(=O)(c1cccc(-c2nc3ccccc3s2)c1)N1CCCC1	2.6	9.6	-35.8	-7.1	0.4	-135.8	7.5
